HTT ATP protect: protects HTT-Q103 PC12 cells, measured by ATP; 230,000 compounds, 0.14% hits; PC12 HTT-Q103 induced, cytoprotection, ATP luminescence, 40 h; Potency, µM (titrated, usually from 56.4 µM), inactives show cytoprotection (ATP increase), usual class: activators; AID 1471; further: potency means the concentration at half of the fitted maximal effect; % of control where 0% means no effect; nearly all actives have a fitted effect of over 45% in size
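Compounds were screened for protection of PC12 cells against cell death after tebufenozide induction (100 nM final) of mutant Huntingtin exon 1 (Q103) fused to GFP.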
CBFb-RUNX1 inh: CBF-beta/RUNX1 interaction disruption | 230,000 tested, under 10 active | AlphaScreen CBFb-His/RUNX1-biotin binding, biochemical | Q01196+Q13951 | AID 1477 | Potency, µM (doses to about 59.8 µM), inactives show at the highest dose activity, negative = inhibition, most hits filed as inhibitors; further: % of control where 0% means no effect
Target sequence (Q01196 whole entry, looked up): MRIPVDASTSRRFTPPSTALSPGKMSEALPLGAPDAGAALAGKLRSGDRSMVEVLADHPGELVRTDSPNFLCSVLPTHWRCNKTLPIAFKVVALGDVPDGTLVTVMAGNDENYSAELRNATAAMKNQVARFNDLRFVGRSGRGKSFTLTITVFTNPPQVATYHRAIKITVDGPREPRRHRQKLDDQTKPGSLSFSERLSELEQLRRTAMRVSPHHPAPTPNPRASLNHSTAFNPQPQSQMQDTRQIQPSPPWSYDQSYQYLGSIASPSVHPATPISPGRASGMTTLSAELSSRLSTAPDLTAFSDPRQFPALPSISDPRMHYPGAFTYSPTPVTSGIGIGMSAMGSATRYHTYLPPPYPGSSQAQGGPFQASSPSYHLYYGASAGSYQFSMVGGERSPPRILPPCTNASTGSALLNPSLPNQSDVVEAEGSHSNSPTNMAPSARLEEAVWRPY
Target sequence (Q13951 whole entry, looked up): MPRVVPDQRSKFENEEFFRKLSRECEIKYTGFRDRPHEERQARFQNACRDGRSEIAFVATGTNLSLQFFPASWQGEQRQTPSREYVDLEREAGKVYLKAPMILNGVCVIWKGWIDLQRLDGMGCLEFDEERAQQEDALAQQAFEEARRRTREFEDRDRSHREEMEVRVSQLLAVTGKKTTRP
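CBFb-His/RUNX1-biotin, 30 nM each, preincubated 20 min RT; compound 15 min RT; Ni + streptavidin beads 50 ng each, 90 min RT; AlphaScreen read.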
HPGD inh: blocks human HPGD enzyme activity. P15428. purified HPGD, NADH fluorescence kinetic, PGE2 substrate. Potency, µM, inactives show at the highest dose activity change, negative = inhibition, actives largely listed as inhibitors. 150,000 compounds, 4.3% hits. AID 894; active means well fitted inhibition curve with a large enough effect, not every such curve was filed as active; inconclusive means small, poorly fitted or top-dose-only effect, or another doubt; inactive means no such curve, though single readings can be large or run the other way; further: potency means the concentration at half of the fitted maximal effect; on the % scale 0 is the no-effect control and ±100 the full control effect
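20 nM HPGD preincubated 15 min at room temperature with compound in 50 mM Tris-HCl pH 8, 0.01% Tween 20. Started with 1 mM NAD+ and 30 uM prostaglandin E2; NADH fluorescence (360/450 nm) read 5 times over 30-s intervals, last minus first.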
ALDH1A1 inh: ALDH1A1 (human) enzyme inhibition; Purified ALDH1A1, NADH fluorescence, propionaldehyde substrate; P00352; Potency, µM (doses to about 75.3 µM), for inactives: at the highest dose activity, negative = inhibition, most hits filed as inhibitors; 220,000 compounds, 7.3% hits; active means well fitted inhibition curve with a large enough effect, not every such curve was filed as active; inconclusive means small, poorly fitted or top-dose-only effect, or another doubt; inactive means no such curve, though single readings can be large or run the other way;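 further: potency means the concentration at half of the fitted maximal effect; plate controls were no enzyme wells and a reference inhibitor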
PNC assembly inh: blocks assembly of the perinucleolar compartment. 140,000 compounds, 3.1% hits. PC3M PTB-GFP, PNC prevalence imaging, 16 h; hits give low values. activity change (PNC), negative = inhibition, % at 10 µM;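 active means readout at or below -70, meaning at least 70% loss of cells showing the perinucleolar compartment, a nuclear body marking cancer cells; inconclusive means readout between -30 and a set limit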;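 further: plate controls were DMSO wells for no effect and camptothecin positive control wells for full effect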
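Compounds are pinned in duplicate onto adhered PC3M cells stably expressing GFP-tagged PTB and incubated 16 h at 37 C. Cells are then fixed, nuclei stained with Hoechst, and PNC-positive cells counted.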
HttQ103 aggreg: mutant huntingtin aggregation inhibition; Potency, µM (doses to about 46.1 µM), for the others: at the highest dose activity change, negative = inhibition, usual class: inhibitors; 220,000 compounds, 1.1% hits; PC12 HttQ103-GFP aggregates, Acumen cytometry, 40 h; further: potency means the concentration at half of the fitted maximal effect; on the % scale 0 is the no-effect control and ±100 the full control effect; nearly all actives have a fitted effect of over 60% in size
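PC12/HTTQ103-GFP, ecdysone-inducible; teb 100 nM; cpd qHTS titration; GFP aggregates read on laser cytometer, Ex 488/Em 500-530 nm.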
Numbers without * were called inactive; u = inconclusive; x = no result shown; [ ] = remark or other dose. Compounds with a hit are over-represented: about 11% of the library has one in this group of screens. Unless noted, the call rests on the fitted dose curve; in most records, active means well fitted curve in the direction sought with a large enough effect; inconclusive means small, poorly fitted or top-dose-only effect, or another doubt; inactive means no such curve, though single readings can be large; an effect the other way counts as inactive or inconclusive.

SMILES	HTT ATP protect	CBFb-RUNX1 inh	HPGD inh	ALDH1A1 inh	PNC assembly inh	HttQ103 aggreg
CCNc1ncc2nc(C)c(=O)n(CCOC)c2n1	-47.4%	x	x	u	x	x
O=C(c1cccc(COc2ccc(Cl)cc2Cl)c1)N1CCN(c2ccccn2)CC1	-20.1%[0.074 µM]	-1.9%	-10.8%	u	12.2	u
COc1cccc(C2SCC(=O)N2c2ccc(Cl)cc2)c1OC (configuration not stated)	10.0%[10 µM]	1.0%	0.4%	-8.3%	-24.3	22.3%
Cc1ccc(F)c(NC(=O)/C(C#N)=C(\O)c2ccc(C(C)(C)C)cc2)c1	-81.7%	-5.7%	x	u	x	28.1%
O=C(CSc1ccccc1C(=O)NCc1ccccc1)NC1CCCCCCC1	-6.4%[10 µM]	u	20µM*	-9.8%	44.7	2.6%
CC(=O)N1CCc2cc(C(=O)CN3CCCN(Cc4ccc(F)cc4)C3)ccc21	-1.4%	-4.3%	-12.7%	u	32.5	15.0%
COC(=O)[C@@H]1C[C@H]1[C@@H](N)c1ccccc1	3.3%	4.3%	-3.9%	-0.3%	x	x
CC(=O)c1cc(F)c(N2CCN(C(=O)C(C)(C)C)CC2)cc1C	-17.2%	-2.2%	-16.6%	15.8µM*	-4.9	u
CC(=O)Nc1sc2c(c1C(N)=O)CCC2	8.4%[10 µM]	0.5%	-23.2%	4.8%	7.0	-16.4%
COc1ccc(S(=O)(=O)/N=C2/NC(=O)/C(=C\c3ccco3)S2)cc1	-3.6%[10 µM]	-19.3%	28.2µM*	17.8µM*	3.8	-16.0%
[N-]=C=C1C(=S)NC(=O)[C@H]([n+]2ccccc2)[C@H]1c1ccc(Cl)cc1	4.5%[10 µM]	u	x	14.1µM*	x	14.4%[9.22 µM]
CCOC(=O)CCN1CCN(C(=O)c2ccc(-n3c(=O)c(=O)[nH]c4ccccc43)cc2)CC1	x	x	-19.2%	u	x	x
N#CCC(=N)N1CCN(c2ccc(F)cc2)CC1	-21.1%	-3.8%	x	11.2µM*	x	-5.7%
CCCCOc1ccc(OCCCN2CCOCC2)cc1	u	9.8%	-7.8%	2.5%	16.6	12.2%
N#C/C(=C\c1cccc(NC(=O)c2ccccc2Cl)c1)C(=O)NCCc1ccccc1	5.3%[10 µM]	-3.5%	u	25.1µM*	-16.8	4.4%
COc1ccc(/C=C/C2=CC3(C)CC2(C)C(c2ccc(OC)cc2)CC3=O)cc1 (configuration not stated)	12.5%[10 µM]	-9.2%[13.1 µM]	x	-0.8%[13.5 µM]	x	x
S=c1[nH]cc(-c2ccccc2)[nH]1	23.1%[10 µM]	13.6%	x	x	x	-20.2%[9.22 µM]
CCCc1cc(C(N)=O)c(NC(=O)C2CCCO2)s1 (configuration not stated)	-12.3%[10 µM]	4.3%	u	14.1µM*	21.5	-3.1%
Cc1cc(-c2nnc(-c3ccccc3)c(-c3ccccc3)n2)c(C)o1	11.5%	-16.6%	u	6.31µM*	-4.0	3.6%
Cc1snc(SCC(=O)c2ccc(Cl)cc2)c1C#N	-19.1%	8.4%	u	20µM*	-10.7	-30.3%
O=C1CCCC2=C1C(c1ccco1)Nc1ccc(C(=O)c3ccccc3)cc1N2 (configuration not stated)	-8.9%	-28.5%	-28.4%	20µM*	u	8.5%
COCCN1C(=O)C(=O)/C(=C(/O)c2ccc(S(=O)(=O)N3CCOCC3)cc2)C1c1cccc(Cl)c1 (configuration not stated)	10.5%[10 µM]	1.0%	x	x	x	3.8%[9.22 µM]
COC(=O)C1CSc2[nH]c(=O)sc2C1c1ccc(O)c(OC)c1 (configuration not stated)	4.2%	-2.0%	u	2.51µM*	u	1.4%
COc1ccc(CC(=O)N2CCOCC2)cc1	4.8%[10 µM]	10.4%	-13.6%	1.2%	-28.4	-20.2%
CC1CCCN(CCCOc2ccccc2-c2ccccc2)C1 (configuration not stated)	-17.9%	1.9%	x	u	x	-6.7%
SMILES	HTT ATP protect	CBFb-RUNX1 inh	HPGD inh	ALDH1A1 inh	PNC assembly inh	HttQ103 aggreg
O=C(O)c1cc2nc3c(c(C(F)(F)F)n2n1)CCc1ccccc1-3	-36.6%	-5.9%	-9.9%	-0.1%	-86.6*	-4.8%
CC1C=CCCOC1c1ccccc1 (configuration not stated)	-40.5%[10 µM]	10.1%[13.1 µM]	x	-1.7%[13.5 µM]	x	x
Cc1ccc(S(=O)(=O)Cn2nnnc2C(CC(C)C)N2CCN(C(=O)c3ccco3)CC2)cc1 (configuration not stated)	4.8%[10 µM]	7.2%	1.6%	u	-113.4*	-3.6%
CCOc1ccc(N(CC(=O)NCC2CCCO2)S(=O)(=O)c2ccc(SC)cc2)cc1 (configuration not stated)	11.5%	3.3%	-6.4%	3.98µM*	u	17.3%
CCOC(=O)c1c(/N=C/N(C)C)sc(/C=N/Nc2ccccc2)c1-c1ccccc1Cl	27.1%[10 µM]	6.4%	x	12.6µM*	48.7	u
CCOC(=O)c1cc(C#N)c(SCC(N)=O)[nH]c1=O	-8.5%[10 µM]	-0.7%	x	x	x	0.7%[9.22 µM]
O=C(O)CCN1C(=O)C2C3CC(C2C1=O)C1C(c2ccccc2)c2sc(=O)[nH]c2SC31 (configuration not stated)	2.9%	2.3%	x	2.2%	x	2.3%
COc1ccc(CNC(=O)CN(c2ccc(OC)cc2)S(=O)(=O)c2c(C)nn(C)c2C)cc1	x	u	-22.2%	-7.3%	41.8	-1.0%
O=C(N/N=C/C=C/c1ccc([N+](=O)[O-])cc1)C1COc2ccccc2O1 (configuration not stated)	0.9%[10 µM]	1.0%	-24.9%	25.1µM*	8.0	21.3%
O=C(CSc1ccc(F)cc1)Nc1ccc(C2SCCS2)cc1	25.3%[10 µM]	2.2%	x	x	x	1.9%[9.22 µM]
COc1ccc(-c2nnc3sc(-c4ccccn4)nn23)cc1	-9.4%[0.074 µM]	-2.4%	-17.4%	-2.7%	4.2	-8.4%
Cc1nn(-c2ccccc2)c(Cl)c1/C=C(\C#N)C(=O)NC(C)C	-17.7%[10 µM]	14.1%	-25.8%	14.1µM*	-25.3	-2.6%
CC(=O)N1CCc2cc(C(=O)CN3CCN(C(=O)c4ccco4)CC3)ccc21	-4.1%	2.0%	-5.7%	11.2µM*	u	7.5%
COc1ccc(S(=O)(=O)NCCc2c(C)nn(C)c2Oc2ccccc2)cc1	-2.3%[10 µM]	5.4%	4.2%	0.631µM*	-27.5	-20.3%
CCn1nnnc1-c1ccc(OC)c(S(=O)(=O)Nc2ccc(C)c(C)c2)c1	-19.4%	-2.1%	-6.2%	7.08µM*	u	-6.5%
COc1ccc2c(=O)cc(-c3cccnc3)oc2c1OC	-12.7%[10 µM]	6.3%	x	x	x	-22.4%[9.22 µM]
CCN(CC)C(=O)c1cccc(C)c1	u	-1.9%[21.7 µM]	25.1µM*	3.7%	x	-5.2%
COc1cc(C(=O)N2CCN(c3cc(Cl)ccc3Cl)CC2)cc(OC)c1OC	-63.4%	0.0%	0.7%	-6.7%	-88.2*	0.9%
COc1ccc(C[C@@H]2CN3C(=NC[C@@H]3C)N2C[C@H](C)NC(=O)CCC2CCCCC2)cc1	7.8%[10 µM]	1.8%	x	7.08µM*	x	-1.2%[9.22 µM]
Cc1cc(C)c2c(SCc3ccc(Cl)cc3Cl)nc(N)nc2n1	-0.2%[10 µM]	x	-5.2%	-0.6%[13.5 µM]	x	x
COc1ccc(OC)c(N(CC(=O)Nc2cccnc2)S(=O)(=O)c2ccc(OC)c(OC)c2)c1	6.2%	-1.6%	15.8µM*	9.3%	-109.2*	-11.9%
CC(C)CNC(C(=O)Nc1ccc([N+](=O)[O-])cc1Br)c1ccccc1 (configuration not stated)	5.4%[10 µM]	-14.6%	-22.7%	3.55µM*	-18.0	27.1%
CS(=O)(=O)Nc1ccc(Nc2c3ccccc3nc3ccccc23)cc1	-40.8%[10 µM]	x	-13.4%	6.5%[13.5 µM]	x	x
CCN(CC)CCN(C)C(=O)CCc1nnc(-c2ccc(C)s2)o1	u	4.1%	x	-91.9%	x	3.9%[9.22 µM]
